Bioassay records: PubChem BioAssay, National Center for Advancing Translational Sciences (NCATS)
Shown are actives, neighbours in structure and some others; about 1.4% of the full set was active somewhere.
ALOX12 inh – Primary qHTS assay for inhibitors of human arachidonate 12S-lipoxygenase (ALOX12): Round 2; AID 1671190, 2021; purified 12hLO, xylenol orange hydroperoxide absorbance; Polyunsaturated fatty acid lipoxygenase ALOX12 (Homo sapiens), P18054; Potency, µM (titrated, usually from 108 µM), inactives show at the highest dose activity change, negative = inhibition, usual class: inhibitors; 1.1% of 580,000 active; also: potency is read from the fitted curve at half-maximal effect; % is scaled to controls: 0 for no effect and ±100 for the full control effect
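Purified human 12hLO at 150 nM in 25 mM Hepes, 0.01% Triton X-100, pH 7.0, preincubated 15 min at room temperature with compound. Reaction started with 40 uM arachidonic acid, 30 min at room temperature. Hydroperoxide measured by Fe-xylenol orange, 573/405 nm absorbance ratio.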
Vif-APOBEC3G blk – qHTS for Inhibitors of Vif-A3G Interactions: qHTS | DNA dC->dU-editing enzyme APOBEC-3G (Homo sapiens), Q9HC16 | HeLa A3G-eYFP + Vif (tagged APOBEC3G with the HIV-1 protein that degrades it), YFP fluorescence, overnight | Potency, µM (titrated, usually from 46.1 µM), for inactives: at the highest dose activity, negative = active, actives largely listed as inhibitors | 0.076% of 410,000 active | AID 602310, 2012; also: potency is read from the fitted curve at half-maximal effect; % is scaled to controls: 0 for no effect and ±100 for the full control effect; nearly all actives have a fitted effect of over 60% in size
Target sequence (Q9HC16 whole entry, looked up): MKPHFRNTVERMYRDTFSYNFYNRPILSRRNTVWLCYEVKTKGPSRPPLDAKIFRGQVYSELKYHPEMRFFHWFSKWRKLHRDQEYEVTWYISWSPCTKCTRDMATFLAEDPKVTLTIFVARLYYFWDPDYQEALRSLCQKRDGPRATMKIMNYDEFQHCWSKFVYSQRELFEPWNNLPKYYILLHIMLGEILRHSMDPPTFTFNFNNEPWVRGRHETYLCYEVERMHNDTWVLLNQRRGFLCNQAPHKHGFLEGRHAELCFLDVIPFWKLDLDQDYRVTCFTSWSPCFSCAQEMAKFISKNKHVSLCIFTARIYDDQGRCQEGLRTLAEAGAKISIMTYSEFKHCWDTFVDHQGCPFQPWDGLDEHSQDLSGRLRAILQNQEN
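Read-out is eYFP fluorescence (Ex 488/Em 500-530) from Vif-expressing HeLa A3G-eYFP cells; more signal means A3G escaped Vif-mediated degradation. Cells plated overnight, compound pinned in, incubated overnight at 37 deg C.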
ASM inhibitor – Inhibitors of Secretory Acid Sphingomyelinase (S-ASM): qHTS | placental ASM, HMU-PC fluorogenic substrate, 60 min | AID 504937, 2011 | Sphingomyelin phosphodiesterase (Homo sapiens), P17405 | Potency, µM (series often up to 57.5 µM), for inactives: at the highest dose activity change, negative = inhibition, actives largely listed as inhibitors | 0.006% of 340,000 active; also: potency is read from the fitted curve at half-maximal effect
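Human placenta-derived ASM enzyme was preincubated with compound for 10 minutes at room temperature, then given fluorogenic substrate HMU-PC0 (9 uM final) for 60 minutes at 37 °C; a pH 10 stop preceded fluorescence reading at Ex 386/Em 447 nm.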
Vif-APOBEC3F blk – qHTS for Inhibitors of Vif-A3F Interactions: qHTS; Potency, µM (titrated, usually from 46.1 µM), without a hit: top-dose activity, negative = active; HeLa A3F-eYFP + Vif (tagged APOBEC3F with the HIV-1 protein that degrades it), YFP fluorescence increase; 0.2% of 390,000 active; AID 602313, 2012; also: potency is read from the fitted curve at half-maximal effect; % of control where 0% means no effect; nearly all actives have a fitted effect of over 65% in size
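HeLa cells stably expressing A3F-eYFP plus Vif, plated and incubated overnight at 37 deg C, then exposed to compounds overnight at 37 deg C. Blocked degradation read as raised yellow fluorescence (Ex 488/Em 500-530).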
pAkt inh – HTS Assay for Inhibitors of Akt Phophorylation: Primary Screen. Neuro2A IGF-stimulated pAkt S473 HTRF, 20 min; hits give low values. activity change, % for hits at 50 µM. 0.32% of 360,000 active; in the data active = activity change below about -80%; inconclusive = mostly about -51% to -80%; also: % is scaled to controls: 0 for no effect and ±100 for the full control effect
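Single-point screen (50 µM final compound) in Neuro2A cells stimulated 20 min with 6 nM IGF at 37 deg C. After lysis, Ser473-phosphorylated Akt read by HTRF (ex 330 nm, em 615/665 nm) as the 665/615 ratio.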
TSG101-PTAP inh – qHTS Assay for Iinhibitors of HIV-1 Budding by Blocking the Interaction of PTAP/TSG101; Potency, µM (doses to about 115 µM), for the others: at the highest dose activity change, negative = inhibition, actives largely listed as inhibitors; Tumor susceptibility gene 101 protein (Homo sapiens), Q99816; AID 493005, 2010; 340,000 tested, under 10 active; Fluorescence polarization, FITC-PTAP peptide / Tsg101 binding; active = well fitted inhibition curve with a large enough effect in the main read-out, with a control signal flat, not every such curve was filed as active; inconclusive = small, poorly fitted or top-dose-only effect, or effect the other way, or a change in a side signal; inactive = no such curve, though single readings can be large or run the other way; also: potency is read from the fitted curve at half-maximal effect; % of control where 0% means no effect
Target sequence (Q99816 whole entry, looked up): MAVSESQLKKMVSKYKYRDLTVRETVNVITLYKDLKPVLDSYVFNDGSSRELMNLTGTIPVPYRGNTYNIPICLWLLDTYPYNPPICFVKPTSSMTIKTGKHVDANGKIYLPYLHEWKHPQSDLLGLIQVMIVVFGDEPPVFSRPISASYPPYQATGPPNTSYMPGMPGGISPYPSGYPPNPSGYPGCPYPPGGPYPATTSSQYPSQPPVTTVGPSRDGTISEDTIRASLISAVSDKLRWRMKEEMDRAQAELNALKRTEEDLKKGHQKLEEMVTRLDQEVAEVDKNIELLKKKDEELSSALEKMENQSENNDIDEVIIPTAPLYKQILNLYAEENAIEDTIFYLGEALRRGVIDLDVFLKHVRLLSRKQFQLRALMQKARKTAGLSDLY
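Fluorescence polarization binding of Tsg101 binding domain (10 uM final) to FITC-labeled PTAP peptide (50 nM final) in HEPES pH 7.5 buffer with NaCl, Tween 20, EDTA, TCEP. Compounds added before peptide; binding 20 min at RT.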
* hit, by the source's call; i = inactive; ? = inconclusive; . = no result given; [ ] = remark or other dose. Unless noted, calls follow the shape of the dose curve; as a rule, active = well fitted curve in the direction sought with a large enough effect; inconclusive = small, poorly fitted or top-dose-only effect, or another doubt; inactive = no such curve, though single readings can be large; an effect the other way counts as inactive or inconclusive.

SMILES	ALOX12 inh	Vif-APOBEC3G blk	ASM inhibitor	Vif-APOBEC3F blk	pAkt inh	TSG101-PTAP inh
C=CCOc1ccc(NC(=O)CC)cc1	-11%	.	.	.	.	.
COc1ccccc1/C=C(/C#N)C(=O)c1c(Cl)cccc1Cl	-100%	.	.	.	.	.
OC(c1cn2cc(-c3ccc(F)cc3)nc2s1)(C(F)(F)F)C(F)(F)F	4%	.	.	.	.	.
CC1=NC(=O)C(N=Nc2cccc(C(=O)O)c2)N1c1ccccc1 (stereo unspecified)	7.1µM*	-1%	-3%	-2%	i	-9%
Cc1cccc(C(=O)Nc2ccc(C3(C(=O)NCCC(C)C)CCCCC3)cc2)c1	7.9µM*	.	.	.	.	.
O=C1COCC2(CN1Cc1ccccc1)CN(C(=O)c1ccc(F)c(Cl)c1)C2	13%[176 µM]	.	.	.	.	.
C/C(CC12CC3CC(CC(C3)C1)C2)=N\O	-3%	.	.	.	.	.
CC(=O)c1c(N2CCN(Cc3ccccc3)CC2)[nH]c(-c2ccccc2)nc1=S	40µM*	-5%	1%	-14%	.	4%
FC(F)Sc1ccc(NC(=S)NCCC2=CCCCC2)cc1	18µM*	.	.	.	.	.
C/C(=C1/SC(=S)N(CCC(=O)O)C1=O)c1ccc(O)cc1	40µM*	-5%	-1%	.	i	-7%
CCCc1c(C)nc2ccccc2c1SCCC(=O)O	-40%	.	.	.	.	.
Fc1ccc(-n2nnc(-c3nccs3)n2)cc1	11µM*	2%	4%	5%	i	.
Cc1cccc(OCCCCn2c(C3CC(=O)N(c4ccc(C)cc4C)C3)nc3ccccc32)c1 (stereo unspecified)	18µM*	-8%	.	-9%	.	.
COc1cc(OC)cc(C(=O)NC(=S)Nc2ccc(N3CCCC3)cc2)c1	45µM*	1%	-10%	-4%	i	-2%
Cc1ccc(-c2cc(C(=O)Nc3nccs3)c3ccccc3n2)o1	1.4µM*	-2%	8%	1%	i	-4%
CN(C)c1ccc(NC(=O)c2cccc(S(=O)(=O)NCc3cccs3)c2)cc1	-7%	.	.	.	.	.
O=C(NC1CC1)c1cc(-c2ccc3c(c2)OCCO3)nc2ccccc12	-7%	.	.	.	.	.
CCc1ccc(C2CC(=O)N3CN(Cc4ccccc4)CSC3=C2C#N)cc1 (stereo unspecified)	3.2µM*	.	.	.	.	.
COc1cc(/C=C/C2=Nc3ccccc3SC(C)(C)C2)ccc1O	16µM*	.	.	.	.	.
Cc1cc2n(n1)SC(Nc1ccccc1)N2 (stereo unspecified)	14µM*	1%	3%	-1%	i	0%
c1cncc(CN2CCN(Cc3c[nH]c4ccccc34)CC2)c1	0.32µM*	.	.	.	.	.
O=C(O)c1ccccc1NS(=O)(=O)c1cccc(-n2sc3ccccc3c2=O)c1	0.22µM*	3%	5%	6%	i	-3%
CN(C)c1ccc(C(N)=S)cc1	16µM*	.	.	.	.	.
COC(=O)c1cc(Cl)ccc1N	-22%	.	.	.	.	.
CN(Cc1ccc(F)cc1)S(=O)(=O)c1cccc2nsnc12	56%	.	.	.	.	.
SMILES	ALOX12 inh	Vif-APOBEC3G blk	ASM inhibitor	Vif-APOBEC3F blk	pAkt inh	TSG101-PTAP inh
CCSc1ccccc1C(=O)NC(C)(C)C	-8%	.	.	.	.	.
CNC(=O)N1CCC2(CC1)CN(C(C)=O)CC2COC (stereo unspecified)	10%	.	.	.	.	.
CCCCOc1ccc(C(=O)NC(=S)NCCCO)cc1Br	7.9µM*	.	.	.	.	.
COC(=O)Cc1ccc(NC(=S)NCCSc2ccc(C)cc2)cc1	45µM*	1%	-1%	?	i	-23%
c1ccc(Nc2nc(NCC3CCCO3)c3ccccc3n2)cc1 (stereo unspecified)	45µM*	1%	40%	-4%	i	-4%
COc1ccc(CN2C(=O)CO[C@H]3CN(CC4CC4)C[C@H]32)cc1	7%[176 µM]	.	.	.	.	.
N#C/C(=C\c1ccccn1)c1nc2ccccc2s1	32µM*	?	19%	?	i	?
COC(=O)C1=C(C)Nc2[nH]c(=S)[nH]c(=O)c2C1c1ccc(OC)cc1 (stereo unspecified)	25µM*	2%	-2%	-8%	i	-10%
Cc1cccc(NC(=O)c2cc(-c3ccc(C)o3)nc3ccccc23)n1	-116%	.	.	.	.	.
CCOc1ccc(/C=C(\C#N)c2nc3ccccc3[nH]2)c(OCC)c1	2%	.	.	.	.	.
CCOC(=O)[C@]12CCC=C1N(Cc1ccc3c(c1)OCO3)C(=O)[C@H](CC(=O)NCCCCc1ccccc1)C2	-1%	.	.	.	i	.
Cc1c(C(=O)OCC(=O)NCC2CCCO2)sc2ccccc12 (stereo unspecified)	-16%	.	.	.	.	.
O=C(Nc1ccccc1)Nc1cccc2nsnc12	40µM*	-25%	-2%	8%	i	-2%
COCC1CN(C(C)=O)CC12CCN(C(=O)C1CNC1)CC2 (stereo unspecified)	25µM*	.	.	.	.	.
CCOC(=O)CSC1=Nc2ccccc2C2=NC(CC(=O)NCc3cccs3)C(=O)N12 (stereo unspecified)	?	-8%	13%	8%	i	-2%
CC(C)c1cccc(-c2csc(C(O)c3ccco3)n2)c1 (stereo unspecified)	14µM*	-1%	.	.	i	.
CC(=O)N1CCN(C(c2ccccc2)c2ccccc2)CC1	21%	.	-1%	.	i	.
Cc1ccccc1CN1C(=O)C(C)Sc2ccc(-c3ccco3)cc21 (stereo unspecified)	16µM*	-12%	.	.	i	.
CCOC(=O)c1cc(-c2ccco2)nc2c1c(C)nn2-c1ccccc1Cl	32µM*	.	.	.	.	.
COc1ccc2c(c1)c1nc3ccccc3nc1n2Cc1ccc(OC(C)C)c(OC)c1	12%	-27%	-26%	22µM*	i	-8%
O=C(CCn1ccc2cc(S(=O)(=O)N3CCCCC3)ccc21)N1CCOCC1	-36%	.	.	.	.	.
Cc1ccc(CNC(=O)c2cc(-c3ccc(C)o3)nc3ccccc23)cc1	3.2µM*	.	.	.	.	.
CN1C2CCC1/C(=C/c1cccn1C)C(=O)/C2=C\c1cccn1C	?	?	-27%	22µM*	i	?
Cc1ccc(-c2nc3ncccc3o2)cc1NC(=O)c1ccc([N+](=O)[O-])o1	.	0%	-6%	22µM*	i	-2%
